Laboratory results: PubChem BioAssay AID1159580 (chemical genetic matrix, 2015)
About 2,000 (36%) of roughly 5,500 compounds were called active. Inconclusive results (about 18%) are left out. The list shows a part of the results. Values without a mark were called inactive. No stated cut-off is given here; in the data, active means normalized growth mostly below about 0.91 (no sharp cut-off); inconclusive means no clear call, values can overlap the other calls; inactive means mostly above about 0.92.

Experiment: chemical genetic growth profiling, strain panel (AID 1159580);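 further: tested at 20 µM; growth read once vehicle control cultures reached saturation at 30 °C; 1 = growth at the plate median or of vehicle wells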
Settings: S. cerevisiae deletion strains, growth OD
[1] = locus YDL101C, strain DUN1, stronger effect = lower value
[2] = locus YHR030C, strain SLT2, stronger effect = lower value

Question: With `O=C1CSC(c2cccnc2)N1c1ccc(Cl)cc1` (stereo not drawn) as the compound, how does the normalized growth (locus YAL013W, strain DEP1, stronger effect = lower value) read?
Answer: 1

Question: What about the normalized growth (locus YBR229C, strain ROT2, stronger effect = lower value) of the same compound?
Answer: 0.997

Question: What about the normalized growth [1] of the same compound?
Answer: 0.978

Question: And the normalized growth (locus YDR150W, strain NUM1, stronger effect = lower value)?
Answer: 0.997

Question: What about the normalized growth (locus YEL061C, strain CIN8, stronger effect = lower value) of the same compound?
Answer: 0.977

Question: What about the normalized growth (locus YGR078C, strain PAC10, stronger effect = lower value) of the same compound?
Answer: 1

Question: What about the normalized growth (locus YGR229C, strain SMI1, stronger effect = lower value) of the same compound?
Answer: 0.984

Question: And the normalized growth [2]?
Answer: 1.12

Question: What about the normalized growth (locus YHR087W, strain rtc3, stronger effect = lower value) of the same compound?
Answer: 0.98

Question: What about the normalized growth (locus YJR043C, strain POL32, stronger effect = lower value) of the same compound?
Answer: 0.983

Question: What about the normalized growth (locus YJR075W, strain HOC1, stronger effect = lower value) of the same compound?
Answer: 1

Question: What about the normalized growth (locus YKL190W, strain CNB1, stronger effect = lower value) of the same compound?
Answer: 0.997

Question: What about the normalized growth (locus YLR039C, strain RIC1, stronger effect = lower value) of the same compound?
Answer: 0.723 (active)

Question: What about the normalized growth (locus YLR058C, strain SHM2 (second series), stronger effect = lower value) of the same compound?
Answer: 1.01

Question: What about the normalized growth (locus YLR085C, strain ARP6, stronger effect = lower value) of the same compound?
Answer: 1

Question: And the normalized growth (locus YLR262C, strain YPT6, stronger effect = lower value)?
Answer: 0.677 (active)

Question: What about the normalized growth (locus YML094W, strain GIM5, stronger effect = lower value) of the same compound?
Answer: 0.957

Question: And the normalized growth (locus YMR219W, strain ESC1, stronger effect = lower value)?
Answer: 0.992

Question: And the normalized growth (locus YMR263W, strain SAP30, stronger effect = lower value)?
Answer: 1.04

Question: What about the normalized growth (locus YMR307W, strain GAS1, stronger effect = lower value) of the same compound?
Answer: 1.01

Question: What about the normalized growth (locus YNL153C, strain GIM3, stronger effect = lower value) of the same compound?
Answer: 1.01

Question: And the normalized growth (locus YNL298W, strain CLA4 (second series), stronger effect = lower value)?
Answer: 1

Question: What about the normalized growth (locus YNL322C, strain KRE1, stronger effect = lower value) of the same compound?
Answer: 0.995

Question: What about the normalized growth (locus YNR030W, strain Alg12, stronger effect = lower value) of the same compound?
Answer: 0.994

Question: What about the normalized growth (locus YPL055C, strain LGE1, stronger effect = lower value) of the same compound?
Answer: 0.986

Question: What about the normalized growth (locus YPL241C, strain CIN2, stronger effect = lower value) of the same compound?
Answer: 1.04

Question: What about the normalized growth (locus YPR135W, strain CTF4, stronger effect = lower value) of the same compound?
Answer: 1.05

Question: Which normalized growth (locus YAR019C, strain CDC15, stronger effect = lower value) does the source give for `CC1SC(c2cccnc2)N(c2ccc(F)cc2F)C1=O` (stereo not drawn) here?
Answer: 1

Question: And the normalized growth (locus YBL105C, strain PKC1, stronger effect = lower value)?
Answer: 0.987

Question: And the normalized growth (locus YBR135W, strain CKS1, stronger effect = lower value)?
Answer: 0.982

Question: And the normalized growth (locus YBR136W, strain MEC1, stronger effect = lower value)?
Answer: 0.99

Question: What about the normalized growth (locus YBR160W, strain CDC28, stronger effect = lower value) of the same compound?
Answer: 0.983

Question: What about the normalized growth (locus YDL017W, strain CDC7, stronger effect = lower value) of the same compound?
Answer: 0.985

Question: What about the normalized growth (locus YDL028C, strain MPS1, stronger effect = lower value) of the same compound?
Answer: 0.994

Question: What about the normalized growth [1] of the same compound?
Answer: 0.985

Question: And the normalized growth (locus YDL108W, strain KIN28, stronger effect = lower value)?
Answer: 1

Question: And the normalized growth (locus YDL132W, strain cdc53, stronger effect = lower value)?
Answer: 0.981

Question: What about the normalized growth (locus YDL214C, strain PRR2, stronger effect = lower value) of the same compound?
Answer: 1.01

Question: And the normalized growth (locus YDR052C, strain DBF4, stronger effect = lower value)?
Answer: 0.981

Question: What about the normalized growth (locus YDR054C, strain cdc34, stronger effect = lower value) of the same compound?
Answer: 0.981

Question: What about the normalized growth (locus YDR226W, strain ADK1, stronger effect = lower value) of the same compound?
Answer: 0.974

Question: And the normalized growth (locus YDR477W, strain SNF1, stronger effect = lower value)?
Answer: 0.981

Question: And the normalized growth (locus YER123W, strain YCK3, stronger effect = lower value)?
Answer: 0.942

Question: And the normalized growth (locus YER133W, strain GLC7, stronger effect = lower value)?
Answer: 0.99

Question: What about the normalized growth (locus YFL009W, strain cdc4, stronger effect = lower value) of the same compound?
Answer: 0.981

Question: What about the normalized growth (locus YFL029C, strain CAK1, stronger effect = lower value) of the same compound?
Answer: 0.997

Question: What about the normalized growth (locus YFR003C, strain YPI1, stronger effect = lower value) of the same compound?
Answer: 0.991

Question: What about the normalized growth (locus YFR019W, strain FAB1, stronger effect = lower value) of the same compound?
Answer: 0.933

Question: What about the normalized growth (locus YFR028C, strain CDC14, stronger effect = lower value) of the same compound?
Answer: 0.979

Question: And the normalized growth (locus YGR040W, strain KSS1, stronger effect = lower value)?
Answer: 0.974

Question: And the normalized growth (locus YGR052W, strain FMP48, stronger effect = lower value)?
Answer: 0.931

Question: And the normalized growth (locus YGR092W, strain DBF2, stronger effect = lower value)?
Answer: 0.965

Question: And the normalized growth [2]?
Answer: 1.01

Question: What about the normalized growth (locus YHR079C, strain IRE1, stronger effect = lower value) of the same compound?
Answer: 0.972

Question: What about the normalized growth (locus YHR082C, strain KSP1, stronger effect = lower value) of the same compound?
Answer: 0.925

Question: And the normalized growth (locus YHR205W, strain SCH9, stronger effect = lower value)?
Answer: 1

Question: And the normalized growth (locus YIL147C, strain SLN1, stronger effect = lower value)?
Answer: 0.992

Question: And the normalized growth (locus YJL095W, strain BCK1, stronger effect = lower value)?
Answer: 0.946

Question: And the normalized growth (locus YJL128C, strain PBS2, stronger effect = lower value)?
Answer: 0.988

Question: And the normalized growth (locus YJL157C, strain FAR1, stronger effect = lower value)?
Answer: 1

Question: What about the normalized growth (locus YJR016C, strain ILV3, stronger effect = lower value) of the same compound?
Answer: 0.986

Question: And the normalized growth (locus YJR066W, strain TOR1 (second series), stronger effect = lower value)?
Answer: 0.966

Question: And the normalized growth (locus YJR066W, strain TOR1, stronger effect = lower value)?
Answer: 0.82

Question: What about the normalized growth (locus YKL048C, strain ELM1, stronger effect = lower value) of the same compound?
Answer: 1

Question: And the normalized growth (locus YKL067W, strain YNK1, stronger effect = lower value)?
Answer: 1.02

Question: What about the normalized growth (locus YKL101W, strain HSL1, stronger effect = lower value) of the same compound?
Answer: 1.02

Question: And the normalized growth (locus YKL193C, strain SDS22, stronger effect = lower value)?
Answer: 0.973

Question: What about the normalized growth (locus YKL203C, strain TOR2, stronger effect = lower value) of the same compound?
Answer: 0.965

Question: And the normalized growth (locus YLR113W, strain HOG1, stronger effect = lower value)?
Answer: 0.957

Question: What about the normalized growth (locus YLR133W, strain CKI1, stronger effect = lower value) of the same compound?
Answer: 1.01

Question: And the normalized growth (locus YLR403W, strain SFP1, stronger effect = lower value)?
Answer: 0.976

Question: And the normalized growth (locus YML070W, strain DAK1, stronger effect = lower value)?
Answer: 1.02

Question: And the normalized growth (locus YMR001C, strain CDC5, stronger effect = lower value)?
Answer: 0.984

Question: And the normalized growth (locus YMR205C, strain PFK2 (second series), stronger effect = lower value)?
Answer: 1.02

Question: And the normalized growth (locus YMR277W, strain FCP1, stronger effect = lower value)?
Answer: 0.978

Question: What about the normalized growth (locus YNL006W, strain LST8, stronger effect = lower value) of the same compound?
Answer: 0.986

Question: What about the normalized growth (locus YNL020C, strain ARK1, stronger effect = lower value) of the same compound?
Answer: 1.01

Question: What about the normalized growth (locus YNL161W, strain CBK1, stronger effect = lower value) of the same compound?
Answer: 0.976

Question: What about the normalized growth (locus YNL183C, strain NPR1, stronger effect = lower value) of the same compound?
Answer: 0.968

Question: And the normalized growth (locus YNL207W, strain RIO2, stronger effect = lower value)?
Answer: 0.975

Question: What about the normalized growth (locus YNL222W, strain SSU72, stronger effect = lower value) of the same compound?
Answer: 0.983

Question: And the normalized growth (locus YNL307C, strain MCK1 (second series), stronger effect = lower value)?
Answer: 1

Question: And the normalized growth (locus YOL078W, strain AVO1, stronger effect = lower value)?
Answer: 0.976

Question: What about the normalized growth (locus YOL136C, strain PFK27, stronger effect = lower value) of the same compound?
Answer: 1.03

Question: And the normalized growth (locus YOR061W, strain CKA2, stronger effect = lower value)?
Answer: 0.995

Question: And the normalized growth (locus YOR119C, strain RIO1, stronger effect = lower value)?
Answer: 0.833

Question: And the normalized growth (locus YOR231W, strain MKK1, stronger effect = lower value)?
Answer: 0.936

Question: What about the normalized growth (locus YOR329C, strain SCD5, stronger effect = lower value) of the same compound?
Answer: 0.979

Question: What about the normalized growth (locus YPL031C, strain PHO85, stronger effect = lower value) of the same compound?
Answer: 0.981

Question: And the normalized growth (locus YPL153C, strain RAD53, stronger effect = lower value)?
Answer: 0.968

Question: And the normalized growth (locus YPL204W, strain HRR25, stronger effect = lower value)?
Answer: 0.972

Question: What about the normalized growth (locus YPL209C, strain IPL1, stronger effect = lower value) of the same compound?
Answer: 0.979

Question: What about the normalized growth (locus YPL256C, strain CLN2, stronger effect = lower value) of the same compound?
Answer: 0.954

Question: And the normalized growth (locus YPR025C, strain CCL1, stronger effect = lower value)?
Answer: 0.984

Question: What about the normalized growth (locus YPR106W, strain ISR1, stronger effect = lower value) of the same compound?
Answer: 1

Question: What about the normalized growth (locus YPR111W, strain DBF20, stronger effect = lower value) of the same compound?
Answer: 0.998

Question: What about the normalized growth (strain NNK1, stronger effect = lower value) of the same compound?
Answer: 0.992

Question: What about the normalized growth (strain TSCII, stronger effect = lower value) of the same compound?
Answer: 0.985
